From PubChem
Mtb BioA inh: blocks M. tuberculosis BioA enzyme activity; purified M. tuberculosis BioA enzyme, plate reader; AID 602481; 0.096% of 360,000 active; inhibition, % at 9.99 µM; in the data active = inhibition above about 40%; inconclusive = no clear call, values can overlap the other calls
PfHsp40 yeast: rescue of PfHsp40-mediated yeast toxicity; AID 504582; 0.68% of 340,000 active; growth rescue, % at 12.5 µM; S. cerevisiae expressing PfHsp40, growth rescue, ATP luminescence; in the data active = growth rescue above about 28%, passing the limit was not always enough; inconclusive = no clear call, values can overlap the other calls;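 also: yeast W303a lacking pdr1 and pdr3 grown in galactose medium; growth measured after three days at 30 °C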
Yp Topo-I inh: Y. pestis Topo-I inhibition via cleavage products; Y. pestis Topo-I cleavage product accumulation, plate reader; activity, % at 10 µM; 0.064% of 360,000 active; AID 504884; in the data active = activity above about 50%, passing the limit was not always enough; inconclusive = no clear call, values can overlap the other calls
PrP UTR inh: suppresses PrP 5' UTR mRNA reporter expression; inhibition, % (test concentration not listed); AID 488862; 0.35% of 340,000 active; cell-based PrP 5' UTR mRNA reporter, plate reader; in the data active = inhibition above about 52%
FadD28 binding: blocks FadD28 binding to the bisubstrate probe; fluorescence polarization; inhibition, % at 12.5 µM; 0.22% of 360,000 active; AID 588549; in the data active = inhibition above about 8.5%, passing the limit was not always enough; inconclusive = no clear call, values can overlap the other calls
TcdB inh: inhibitors of Clostridioides difficile toxin B glycohydrolase; AID 652162; TcdB glycohydrolase enzymatic assay, plate reader; inhibition, % at 9.99 µM; 0.24% of 350,000 active; in the data active = inhibition above about 10%
Each line names hits and unclear results; the compound was inactive in the other large screens. The list is not random: actives were taken first. Their share in the collection is about 1.2%.

CN(c1ccccc1)C1CCCCC1NS(=O)(=O)c1ccc(Cl)cc1 (stereo not given)	none (no result: Mtb BioA inh)
Cc1ccc(NC(=O)CN2C(=O)S/C(=C/c3ccc(O)c([N+](=O)[O-])c3)C2=O)cc1C	FadD28 binding 31 (no result: Mtb BioA inh)
COc1ccccc1-c1cnc2c(c1)C(=O)N([C@H](C)CO)C[C@H](C)[C@H](CN(C)C)O2	none (no result: PfHsp40 yeast, Yp Topo-I inh, PrP UTR inh, FadD28 binding)
COC(=O)c1cccc(-n2sc3ccccc3c2=O)c1	PfHsp40 yeast 119
Cc1ccc(CNC(=O)Nc2cccc(C)c2)cc1	TcdB inh 11 (no result: Mtb BioA inh)
O=C(NCC[C@H]1CC[C@@H](NS(=O)(=O)c2ccc(Oc3ccccc3)cc2)[C@H](CO)O1)C1CC1	none (no result: PfHsp40 yeast, Yp Topo-I inh, PrP UTR inh, FadD28 binding)
Cc1ccc([C@H]2C(C(=O)O)=CC[C@@H](c3cccc(Cl)c3)N2S(=O)(=O)c2ccc(C)cc2)cc1	PfHsp40 yeast 213
O=C(c1cnccn1)N1CC2(C1)[C@@H](c1ccccc1)[C@@H](CO)N2C(=O)c1ccccc1	none (no result: Mtb BioA inh, PfHsp40 yeast, Yp Topo-I inh, PrP UTR inh, FadD28 binding)
C[C@H](CO)N1C[C@H](C)[C@@H](CN(C)C(=O)c2ccccc2)OCCCC[C@H](C)Oc2ccc(NS(C)(=O)=O)cc2C1=O	none (no result: PfHsp40 yeast, Yp Topo-I inh, PrP UTR inh, FadD28 binding)
Cc1cccc(NC(=O)CN2C(=O)S/C(=C\c3ccc(O)c([N+](=O)[O-])c3)C2=O)c1	FadD28 binding 85 (no result: Mtb BioA inh)
COC(=O)c1[nH]c2cccc(OC)c2c1NC(=O)CN1CCOCC1	PfHsp40 yeast 52 (no result: TcdB inh)
Nc1ccc(S(=O)(=O)c2ccccc2)nc1	none
CCNC(=O)C[C@@H]1CC[C@@H]2[C@H](COc3ccc(NC(=O)Nc4ccccc4Cl)cc3C(=O)N2C)O1	none (no result: PfHsp40 yeast, Yp Topo-I inh, PrP UTR inh, FadD28 binding)
Cc1ccc(S(=O)(=O)N2[C@@H](c3cccc(Cl)c3)C(C(=O)O)=CC[C@H]2c2cccc(Cl)c2)cc1	FadD28 binding 14
O=C(Nc1ccc(C(F)(F)F)cc1)N[C@H]1CC[C@@H](CC(=O)N2CCCCC2)O[C@H]1CO	none (no result: PfHsp40 yeast, Yp Topo-I inh, PrP UTR inh, FadD28 binding, TcdB inh)
CC(C)NC(=O)N[C@@H]1C=C[C@@H](CC(=O)N2CCCCC2)O[C@H]1CO	none (no result: PfHsp40 yeast, Yp Topo-I inh, PrP UTR inh, FadD28 binding)
Cc1ccc(Nc2c([N+](=O)[O-])c(=O)oc3ccccc23)cc1	none (no result: Mtb BioA inh)
CCC(=O)N1CC[C@@H]2[C@H]1c1cc(-c3ccccc3)ccc1N(C)[C@H]2CO	TcdB inh 12 (no result: PfHsp40 yeast, Yp Topo-I inh, PrP UTR inh, FadD28 binding)
COCC(=O)N1CC[C@@H]2[C@H]1c1cc(-c3cccc(OC)c3)ccc1N(C)[C@H]2CO	TcdB inh 13 (no result: Mtb BioA inh, PfHsp40 yeast, Yp Topo-I inh, PrP UTR inh, FadD28 binding)
O=C(Cc1cccnc1)N1CC(=O)N2[C@H](C1)[C@@H](c1ccc(C3=CCCCC3)cc1)[C@@H]2CO	none (no result: Mtb BioA inh, PfHsp40 yeast, Yp Topo-I inh, PrP UTR inh, FadD28 binding)
CC(C)CC#Cc1cnc2c(c1)C(=O)N([C@H](C)CO)C[C@@H](C)[C@H](CN(C)C(=O)CN1CCOCC1)O2	none (no result: PfHsp40 yeast, Yp Topo-I inh, PrP UTR inh, FadD28 binding)
CN(CCOc1ccc(Cl)c(Cl)c1)Cc1ccccc1	PfHsp40 yeast 36
Cc1cccc(NC(=O)C2CCCN(c3cnccn3)C2)c1 (stereo not given)	none
COCC(=O)N1CC(=O)N2[C@H](CO)[C@H](c3ccc(C#CC4CCCCC4)cc3)[C@H]2C1	none (no result: Mtb BioA inh, PfHsp40 yeast, Yp Topo-I inh, PrP UTR inh, FadD28 binding)
CCCC#Cc1ccc2c(c1)O[C@H](CN(C)C(=O)NC(C)C)[C@@H](C)CN([C@@H](C)CO)S2(=O)=O	none (no result: PfHsp40 yeast, Yp Topo-I inh, PrP UTR inh, FadD28 binding)
CN1c2ccc(-c3ccccc3)cc2[C@H]2[C@H](CCN2C(=O)CN2CCOCC2)[C@@H]1CO	none (no result: PfHsp40 yeast, Yp Topo-I inh, PrP UTR inh, FadD28 binding)
O=C1C(F)=CC(COC(c2ccccc2)(c2ccccc2)c2ccccc2)OC1n1cc(F)c(=O)[nH]c1=O (stereo not given)	PfHsp40 yeast 154 (no result: Mtb BioA inh)
O=C(N/N=C1/CC2CCC1C2)c1cc2ccccc2cc1O (stereo not given)	PfHsp40 yeast 33
C/C=C/c1ccc2c(c1)O[C@@H](CN(C)C(=O)Nc1ccc(F)cc1)[C@H](C)CN([C@H](C)CO)S2(=O)=O	none (no result: PfHsp40 yeast, Yp Topo-I inh, PrP UTR inh, FadD28 binding)
COc1cc2cnc(-c3ccccc3)c(C(=O)c3ccc(OCc4ccccc4)cc3)c2cc1OC	none
CCOC(=O)c1c(C)[nH]c(C)c1C(=O)COC(=O)/C=C/c1ccco1	TcdB inh 10
C[C@H](CO)N1C[C@H](C)[C@H](CN(C)C(=O)C2CCCCC2)Oc2cc(C#CC3CC3)ccc2S1(=O)=O	none (no result: PfHsp40 yeast, Yp Topo-I inh, PrP UTR inh, FadD28 binding, TcdB inh)
CC1=CC(=O)C(C(C)C)=C/C1=N/OS(=O)(=O)c1ccccc1	PfHsp40 yeast 346
N#CCCN(C(=O)Nc1ccccc1)c1ccccc1	PfHsp40 yeast 66 (no result: TcdB inh)
O=C1CC(c2cccnc2)=NN1c1ccccc1	PfHsp40 yeast 91
O=c1c2ccccc2sn1-c1ccc(F)cc1	PfHsp40 yeast 102
COc1ccc(NC(=O)C(=O)NCC2CCCN2S(=O)(=O)c2ccc(C)cc2)cc1 (stereo not given)	PrP UTR inh 78
Clc1ccc(OCCn2cnc3ccccc32)c(Cl)c1	PfHsp40 yeast 28 (no result: TcdB inh)
COc1cc(/C=C(/NC(=O)c2ccccc2)C(=O)Nc2ccc(O)cc2)c([N+](=O)[O-])cc1OC	TcdB inh 13 (no result: Mtb BioA inh)
CCN(CC)C(=O)C1CC(=O)N(c2ccc(F)c(Cl)c2)C1 (stereo not given)	PfHsp40 yeast 40 (no result: Mtb BioA inh, TcdB inh)
O=C1C2ON(c3ccccc3)C(c3ccccn3)C2C(=O)N1c1ccc(Br)cc1 (stereo not given)	FadD28 binding 13
COc1ccc(S(=O)(=O)N(CCc2ccccc2)CC(N)=O)cc1	PfHsp40 yeast 104 (no result: Mtb BioA inh)
CCCCC(=O)NC(c1ccc(N(CC)CC)cc1)c1ccc2cccnc2c1O (stereo not given)	PfHsp40 yeast 129
C[C@H](CO)N1C[C@H](C)[C@@H](CN(C)C(=O)c2ccccc2)OCCCC[C@H](C)Oc2ccc(NC(=O)Cc3ccccc3)cc2C1=O	none (no result: PfHsp40 yeast, Yp Topo-I inh, PrP UTR inh, FadD28 binding)
COc1ccc(OC)c(N2C(=O)NC(=O)/C(=C/c3ccc([N+](=O)[O-])s3)C2=O)c1	FadD28 binding 21
CCc1ccc(C(=O)Nc2ccc(OC)c(S(=O)(=O)N3CCOCC3)c2)cc1	none (no result: Mtb BioA inh)
Cc1noc(C)c1S(=O)(=O)Nc1ccc2c(c1)C(=O)N([C@H](C)CO)C[C@H](C)[C@H](CN(C)C(=O)c1ccccc1)OCCCC[C@H](C)O2	none (no result: PfHsp40 yeast, Yp Topo-I inh, PrP UTR inh, FadD28 binding)
COc1ccccc1CNC(=O)CNC(=O)N1CC(=O)Nc2ccccc21	TcdB inh 11
COc1cc(C2SCC(=O)N2CCN2CCCCC2)ccc1O (stereo not given)	none
Cc1ccc(S(=O)(=O)N2CCCC2C(=O)Nc2ccc(O)cc2)cc1 (stereo not given)	TcdB inh 10
Cc1cccc(NC(=O)NCc2ccc3[nH]c(C)cc3c2)c1	none
CC(Sc1nnc(CNc2cccc3ccccc23)n1-c1ccccc1)C(=O)N/N=C/c1ccco1 (stereo not given)	FadD28 binding 25 (no result: TcdB inh)
CO[C@H]1CC[C@H]2CCOc3c(C#N)cccc3C(=O)N(C)[C@H](C)C(=O)N(C)C[C@H]1O2	none (no result: PfHsp40 yeast, Yp Topo-I inh, PrP UTR inh, FadD28 binding)
CO[C@@H]1CN(C)C(=O)c2ccc(NS(=O)(=O)c3ccccc3C)cc2OC[C@@H](C)NC[C@H]1C	none (no result: PfHsp40 yeast, Yp Topo-I inh, PrP UTR inh, FadD28 binding)
COCC(=O)Nc1ccc2c(c1)[C@H]1C[C@H](CC(=O)NCc3cccc(F)c3)O[C@@H](CO)[C@H]1O2	none (no result: PfHsp40 yeast, Yp Topo-I inh, PrP UTR inh, FadD28 binding)
Cc1nc2ccccc2c2oc(C(=O)NC3CC3)cc12	none
CN(C)CCCNC(=O)[C@H]1[C@H](CO)[C@H]2Cn3c(ccc(-c4cccc(F)c4)c3=O)[C@@H]1N2C	none (no result: PfHsp40 yeast, Yp Topo-I inh, PrP UTR inh, FadD28 binding)
C[C@@H]1CN([C@@H](C)CO)C(=O)c2cc(NC(=O)CCC(F)(F)F)ccc2O[C@H]1CN(C)Cc1ccncc1	none (no result: PfHsp40 yeast, Yp Topo-I inh, PrP UTR inh, FadD28 binding, TcdB inh)
CCC(ONc1ccccc1C(F)(F)F)(C(=O)NN(C)C)c1ccccc1 (stereo not given)	PfHsp40 yeast 54
COc1ccc(-c2nc(N)ncc2-c2ccccc2OC)c(O)c1	TcdB inh 13
